Sampled rows, rich in hits. Any-hit rate of the full collection: about 2.7%.
Tau ThT inhib: blocks human tau fibril formation measured by thioflavin T; recombinant tau K18 P301L, heparin-induced fibrillization, ThT fluorescence; 2.1% of 270,000 active; P10636; Potency, µM (doses to about 57.4 µM), without a hit: at the top dose activity, negative = inhibition, actives largely listed as inhibitors; note: potency is the fitted concentration of half-maximal effect; nearly all actives have a fitted effect of over 55% in size
Target sequence (P10636 561-689 P618L limits assumed): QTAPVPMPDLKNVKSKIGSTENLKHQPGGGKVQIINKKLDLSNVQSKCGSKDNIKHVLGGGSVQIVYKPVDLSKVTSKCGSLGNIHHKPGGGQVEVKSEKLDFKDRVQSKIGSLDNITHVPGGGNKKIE
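Heparin-induced (20 uM) aggregation of recombinant human K18 P301L tau, 15 uM unlabeled with 0.24 uM labeled, pH 7 acetate buffer, 6 hr at 37 C with compound. Fibrils quantified by 30 uM ThT fluorescence after 1 hr ambient incubation.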
Tau fluor counter: counter-screen for tau fibril formation inhibitors; tau K18 P301L (four-repeat tau fragment) Alexa594 fluorescence, heparin fibrillization; Potency, µM (series often up to 57.7 µM), for the others: at the highest dose activity change, negative = decrease; 0.93% of 280,000 active; AID 1463; note: potency is the fitted concentration of half-maximal effect; nearly all actives have a fitted effect of over 55% in size
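Human K18 P301L tau (15 uM unlabeled plus 0.24 uM Alexa 594-labeled, final) in 100 mM sodium acetate pH 7 was mixed with compound and 20 uM heparin and incubated 6 hr at 37 C.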
Tau fibril FP: blocks human tau fibril formation measured by polarization. 0.39% of 280,000 active. K18 P301L tau heparin fibrillization, Alexa594 FP, 6 h. AID 1468. P10636. Potency, µM (doses to about 57.7 µM), inactives show at the highest dose activity, negative = inhibition, usual class: inhibitors; note: potency is the fitted concentration of half-maximal effect; nearly all actives have a fitted effect of over 55% in size
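Quantitative HTS format: compounds meet 15 uM recombinant K18 P301L tau and Alexa 594-tau tracer in 100 mM sodium acetate pH 7; 20 uM heparin triggers fibrillization at 37 C over 6 hr; FP gives the signal.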
Coupling enz: inhibits coupling enzyme system, counter-screen for aldolase hits; coupling enzyme system counterscreen, AmpLite Red fluorescence; activity change, negative = inhibition, % at 58.2 µM, hits read low; 0.67% of 290,000 active; AID 2472; in the data active = activity change below about -30%
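Fluorescence at 525 nm excitation and 598 nm emission measured inhibition of the coupled detection system without aldolase. Compounds (at 57.5 uM final) were preincubated 10 min at room temperature with coupling enzyme reagent before a 20 min substrate/AmpLite Red step.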
* marks the source's active call; other numbers are inactive results; ? = inconclusive; . = no result shown; ! = a repeat was not active; [ ] = remark or other dose. Unless noted, calls come from the whole dose curve; as a rule, active = well fitted curve in the direction sought with a large enough effect; inconclusive = small, poorly fitted or top-dose-only effect, or another doubt; inactive = no such curve, though single readings can be large; an effect the other way counts as inactive or inconclusive. % is set by controls: 0 for no effect and ±100 for the full control effect.

SMILES | Tau ThT inhib | Tau fluor counter | Tau fibril FP | Coupling enz
COc1ccc(C2=CSC3=NNC4(CCCCC4)NN23)cc1 | 22µM* | -26% | 0% | 2
COc1cc(CNc2ccc3[nH]c(=O)[nH]c3c2)cc(Cl)c1OCC(=O)NC(C)(C)C | 11µM* | ? | ? | -44*
COc1cc(NC(=O)COC(=O)CNS(=O)(=O)c2ccc(F)c(F)c2F)cc(OC)c1 | 0% | -15% | -5% | 4
CCCCS(=O)CC(O)CSc1nc(-c2ccc(OC)cc2)cc(-c2ccccc2)c1C#N (configuration not stated) | -4% | -19% | -7% | .
Nc1ccccc1-n1c(=O)n(Cc2ccccc2F)c(=O)c2[nH]cnc21 | . | . | . | 1
Cc1ccccc1NN=Nc1nc2c([nH]1)c(=O)n(C)c(=O)n2C | ? | -8% | -10% | 0
O=C(Nc1ccc(F)cc1F)c1ccc(-n2cnc3cccnc32)cc1 | -10% | -6% | -6% | .
Cc1cccc(CN2CCC(CNC(=O)Cn3ncc4c([nH]c5ccc(C)cc54)c3=O)CC2)c1 | -5% | -9% | -5% | .
Nc1nc(Nc2ccccc2)nc(NCc2ccccc2)c1[N+](=O)[O-] | ? | ? | ? | -1
COc1ccc(-c2nc3ccc(NS(=O)(=O)c4ccc(C)cc4)cc3o2)cc1 | 6% | 16µM*[quencher] | -14% | .
CCOC(=O)C1=C(C)NC2=C(C(=O)c3ccccc32)C1c1cccc2ccccc12 (configuration not stated) | ? | 14µM*[quencher] | 13% | -3
CCCCN(C)CC(O)Cn1cc(/C=C/C(=O)c2ccc(Br)cc2)c2ccccc21 (configuration not stated) | 20µM* | ? | 10% | .
COc1ccc(CCNC(=O)c2cnn(-c3cccc(C)c3)c2C2CCNCC2)cc1OC | -11% | -7% | 1% | .
CCCCC[n+]1ccn(C2=C([O-])c3ccccc3C(=O)/C2=N\S(=O)(=O)c2ccc(Br)cc2)c1 | 11µM* | ? | ? | -24
CC(=O)N1CCc2cc(CNS(=O)(=O)c3ccc(Cl)s3)ccc21 | 4% | -2% | -1% | .
CC1=NN(C(N)=S)C(=O)C1N=Nc1cccc2ccccc12 (configuration not stated) | 4µM* | ? | -9% | 0
CCOc1ccc(C(=O)Nc2ccc3nc(Nc4cccc(C(F)(F)F)c4)cc(C)c3c2)cc1OCC | ? | 3.5µM*[quencher] | -8% | .
NC(=O)N1c2ccccc2CC(=O)c2ccccc21 | ? | -21% | -11% | -32*!
O=[N+]([O-])c1ccccc1/C=N\N1CCN(c2ccccc2)CC1 | 11µM* | ? | 5% | 3
COc1cc2c(cc1NC(=O)C(C)Sc1ccc(NC(C)=O)cc1)oc1ccccc12 (configuration not stated) | -1% | ? | ? | -8
c1ccc2c(c1)Cc1cc3cc4c(cc3nc1-2)OCO4 | 3.2µM* | ? | 12% | -10
CCCCCSc1nnc2c(n1)[nH]c1c(C)cccc12 | -10% | 0% | -7% | .
O=C(NC1(C(F)(F)F)N=C(c2ccccc2)N(C2CCCCC2)C1=O)c1ccc(F)cc1 (configuration not stated) | -11% | -18% | -4% | .
COC(=O)CCCC1=CC2=CC(=O)C(C)(OC(=O)c3cccs3)C(=O)C2=CN1C1CCCC1 (configuration not stated) | 25µM* | -17%[11.6 µM] | ? | -43*
O=c1c2sc3ccccc3c2n(Cc2cccc(F)c2)c(=O)n1Cc1ccccc1 | -2% | -22% | ? | .
SMILES | Tau ThT inhib | Tau fluor counter | Tau fibril FP | Coupling enz
COc1ccccc1C1OC(=O)CC1C(=O)OC[C@@H]1CCCN2CCCCC12 (some centres not stated) | -10% | -12% | 0% | 3
CCOC(=O)C1=C(C)N(c2ccc(OC)cc2)C(=O)/C1=C\c1ccc(O)c(OCC)c1 | 25µM* | ? | ? | -17
COc1ccc(Nc2nc3ccccc3nc2NS(=O)(=O)c2cccs2)cc1 | 14µM* | ? | 15% | 10
O=S(=O)(C/C(=C/CO)S(=O)(=O)c1ccccc1)c1ccccc1 | 3.5µM* | -14% | ? | 0
COc1ccc(NC(=O)Nc2cc3oc4ccccc4c3cc2OC)cc1 | ? | 8.9µM*[quencher] | ? | 1
CCN(CC)c1ccc(NC(=O)COC(=O)C23CCC(=O)N2c2ccccc2S3)cc1 (configuration not stated) | -11% | -20% | ? | -32*
CCN1/C(=C/C=C/C=C/C=C/c2sc3ccccc3[n+]2CC)Sc2ccccc21 | . | . | . | -5
O=c1[nH][nH]c(-c2ccccc2)c1C=Nc1ccccc1 | -9% | -4% | -4% | 4
COc1ccccc1Cc1nc2ccccc2nc1SCC(=O)Nc1ccc2c(c1)OCO2 | 9% | -26% | -7% | .
CC1(C)Cc2c(C#N)c(NC3CCCCC3)nc(-c3ccco3)c2CO1 | ? | -4% | -8% | -30*
O=C(Cn1nnc(-c2ccccc2)n1)N/N=C/c1cccc([N+](=O)[O-])c1O | 10µM* | -2% | 11% | 1
Cc1cccc(C2=NN(c3ccc(Br)cc3)[C@@H](C(=O)N3CCOC3=O)[C@@H]2c2ccccc2)c1 | -20% | ? | 3% | -5
CC1=NN(c2nc(-c3ccc(C)cc3)cs2)C(=O)C1N=Nc1ccccc1O (configuration not stated) | 2µM* | ? | 11% | 1
O=C(Nc1ccc(Cl)cc1)Nc1ccc(N2CCCC2)c(S(=O)(=O)Nc2ccccc2Cl)c1 | -8% | 2.8µM*[quencher] | ? | -5
COc1ccc(NC(=O)CCC(=O)c2cccs2)cc1Cl | . | . | . | 0
CC1CC(Nc2cccc(O)c2)=CC(=O)O1 (configuration not stated) | -13% | -7% | -2% | 2
Cc1ccc(N2C(=O)C(Cl)=C(Nc3c(C)n(C)n(-c4ccccc4)c3=O)C2=O)cc1 | 28µM* | -27% | ? | 4
N#C/C(=C\c1ccc2c(c1)OCO2)C(N)=S | -17% | -15% | 1% | 0
COc1ccc(Nc2nc3[nH]c(=O)cc(O)c3s2)cc1 | 11% | 11% | 2% | -5
Cc1ccc(N=C2NC(=O)/C(=C/C=C/c3ccco3)S2)cc1 | 6.3µM* | ? | ? | -1
N#CC1=C(N)Oc2ccccc2C12C(=O)Nc1n[nH]c(-c3ccccc3)c12 (configuration not stated) | -4% | -3% | 2% | 1
COc1cc(OC)cc(C(=O)Oc2ccc(/C=N/Nc3nc4ccccc4s3)cc2OC)c1 | ? | 10µM*[quencher] | 1% | -3
CCN1/C(=C/c2cc[n+](CCCS(=O)(=O)[O-])c3ccccc23)Sc2ccccc21 | ? | 8% | -7% | 1
O=C(/C=C/c1cn(CC(O)CN2CCCCCC2)c2ccccc12)c1ccc(Br)cc1 (configuration not stated) | 22µM* | ? | -12% | .
CN(C)CCCn1cc(C2=C(c3c[nH]c4ccccc34)C(=O)NC2=O)c2ccccc21 | 13µM* | 20µM*[quencher] | 2% | -11
CCOC(=O)c1cccc2c1-c1ccccc1/C2=N/O | -23% | ? | ? | 3
CCOc1ccccc1Oc1cn[nH]c1-c1ccc(O)cc1O | . | . | . | -2
CCCCC(=O)N1C/C=C\C(c2ccc(OC)cc2)N(Cc2ccc(F)cc2)C(=O)C1C (configuration not stated) | . | . | . | 0
Nc1cccc2c1C(=O)N(C(=O)/C=C/c1ccc(F)cc1)C2=O | 25µM* | -15% | ? | -2
